According to the supplement of paper PMC10338343:
± gives the standard deviation.

Key:
[1] = tested on: MILI (PIWIL2) piRISC loaded with piRNA #1 (26 nt); assay: pre-steady-state target cleavage rate (min^-1); guide: piRNA #1 5'p-UGAGGUAGUAGGUUGUAUAGUAUCCA; higher = faster piRNA-guided slicing of the target; details: auxiliary factor: 500 nM mouse GTSF1;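 note: 1 nM active piRISC with 0.1 nM target library at 33 °C single turnover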
Outline: (§1)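 In HEPES–potassium acetate buffer at 33 °C, […] transcribed, DNA-blocked target RNA library was mixed with 1 nM active affinity-purified piRISC carrying one synthetic guide, with or without 500 nM GTSF1 partner protein, for 0–8 or 0–960 min. Uncleaved targets were sequenced and normalised to depth and to weakly complementary targets; three trials were pooled and k3 was capped at 0.0001 min^-1. The pre-steady-state cleavage rate followed from a burst-and-steady-state fit.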

[2] = tested on: EfPiwi piRISC loaded with piRNA #1 (26 nt); assay: pre-steady-state target cleavage rate (min^-1); auxiliary factor: 500 nM Ephydatia muelleri Gtsf1; guide: piRNA #1 5'p-UGAGGUAGUAGGUUGUAUAGUAUCCA; MIWI and MILI are mouse PIWI proteins and EfPiwi is from a freshwater sponge; tags in brackets are library labels; higher = faster piRNA-guided slicing of the target
Outline: as §1

GGAGACGAUACUAUACAACCUCCUACCUCA
pre-steady-state target cleavage rate [1]: 0.041 ± 0.0079 | pre-steady-state target cleavage rate [2]: 0.00579 ± 0.0016

GGAGUGGUUACUAUACUACCUACUACCUCA
pre-steady-state target cleavage rate [1]: 0.183 ± 0.01 | pre-steady-state target cleavage rate [2]: 0.00596 ± 0.0023

GGAGUGGUUACUAUACAACCUACUACCACA
pre-steady-state target cleavage rate [1]: 0.0961 ± 0.0098 | pre-steady-state target cleavage rate [2]: 0.00384 ± 0.0022

GGAGAGGAUACUAUACAACCAACUACGUCA
pre-steady-state target cleavage rate [1]: 0.00609 ± 0.0018 | pre-steady-state target cleavage rate [2]: 0.00338 ± 0.0016

GGAGACCUAUCUAUACAACCUACAACCUCA
pre-steady-state target cleavage rate [1]: 0.0886 ± 0.013 | pre-steady-state target cleavage rate [2]: 0.00366 ± 0.0032

GGAGAGGAUACAAUACAAGCUACUACCUCA
pre-steady-state target cleavage rate [1]: 0.178 ± 0.017 | pre-steady-state target cleavage rate [2]: 0.0036 ± 0.0019

GGAGAGGAUUCUAUACAACCUACUACCUCA
pre-steady-state target cleavage rate [1]: 0.179 ± 0.011 | pre-steady-state target cleavage rate [2]: 0.0066 ± 0.0039

GGAGACGAUACUAUACAACGCUACUACCUCA
pre-steady-state target cleavage rate [1]: 0.00688 ± 0.0028 | pre-steady-state target cleavage rate [2]: 0.00969 ± 0.0037

GGAGACCUUACAAUACAUCCUACUACCUCA
pre-steady-state target cleavage rate [1]: 0.232 ± 0.021 | pre-steady-state target cleavage rate [2]: 0.00553 ± 0.004

GGAGAGGAUACUAUACAACCUACUACGACA
pre-steady-state target cleavage rate [1]: 0.0606 ± 0.017 | pre-steady-state target cleavage rate [2]: 0.0044 ± 0.0023

GGAGAGGAUACUAUACAACCUACACCUCA
pre-steady-state target cleavage rate [1]: 0.00718 ± 0.0031 | pre-steady-state target cleavage rate [2]: 0.00361 ± 0.002

GGAGUGGAUACUAUACAACCUACGUACCUCA
pre-steady-state target cleavage rate [1]: 0.118 ± 0.014 | pre-steady-state target cleavage rate [2]: 0.00401 ± 0.0015

GGAGAGGAUACUAUACAACCUACUACCUUCA
pre-steady-state target cleavage rate [1]: 0.178 ± 0.016 | pre-steady-state target cleavage rate [2]: 0.104 ± 0.039

GGAGAGGAUACUAAACAACCUACUACCACA
pre-steady-state target cleavage rate [1]: 0.108 ± 0.011 | pre-steady-state target cleavage rate [2]: 0.00277 ± 0.002

GGAGUGGAUACGAUACAACCUACUACCUCA
pre-steady-state target cleavage rate [1]: 0.176 ± 0.011 | pre-steady-state target cleavage rate [2]: 0.0121 ± 0.0053

GGAGACCAUAUUAUACAACCUACUACCUCA
pre-steady-state target cleavage rate [1]: 0.188 ± 0.015 | pre-steady-state target cleavage rate [2]: 0.116 ± 0.036

GGAGACCUUACCAUACAACCUACUACCUCA
pre-steady-state target cleavage rate [1]: 0.134 ± 0.02 | pre-steady-state target cleavage rate [2]: 0.0112 ± 0.0056

GGAGAGGAUACUAUACAACCUACUACUCUCA
pre-steady-state target cleavage rate [1]: 0.123 ± 0.015 | pre-steady-state target cleavage rate [2]: 0.00775 ± 0.0031

GGAGACGAUACUAUACAACCUACUCCUCA
pre-steady-state target cleavage rate [1]: 0.0114 ± 0.0032 | pre-steady-state target cleavage rate [2]: 0.0048 ± 0.0022

GGAGUGGAUUCUAUACAAGCUACUACCUCA
pre-steady-state target cleavage rate [1]: 0.228 ± 0.013 | pre-steady-state target cleavage rate [2]: 0.00371 ± 0.0019

GGAGACCAUACUAUACAACCAACUACGUCA
pre-steady-state target cleavage rate [1]: 0.00313 ± 0.003 | pre-steady-state target cleavage rate [2]: 0.00504 ± 0.004

GGAGACCUAACUCUACAACCUACUACCUCA
pre-steady-state target cleavage rate [1]: 0.114 ± 0.031 | pre-steady-state target cleavage rate [2]: 0.0071 ± 0.0032

GGAGACGAUACUAUACAAGCUACUAGCUCA
pre-steady-state target cleavage rate [1]: 0.0998 ± 0.024 | pre-steady-state target cleavage rate [2]: 0.00375 ± 0.0019

GGAGUGGAUACUAUACAACCUACACCUCA
pre-steady-state target cleavage rate [1]: 0.00292 ± 0.0021 | pre-steady-state target cleavage rate [2]: 0.00338 ± 0.0018

GGAGUGGAUACUAUACAAGCUACUACCACA
pre-steady-state target cleavage rate [1]: 0.133 ± 0.012 | pre-steady-state target cleavage rate [2]: 0.0039 ± 0.0017

GGAGACCAUUCUAUACAACCUACUACCACA
pre-steady-state target cleavage rate [1]: 0.159 ± 0.018 | pre-steady-state target cleavage rate [2]: 0.00335 ± 0.0031

GGAGUGGUUACUAUACAACCUAGUACCUCA
pre-steady-state target cleavage rate [1]: 0.0547 ± 0.01 | pre-steady-state target cleavage rate [2]: 0.00359 ± 0.0015

GGAGAGGAUACUAUACAACCUACUAGCUCA
pre-steady-state target cleavage rate [1]: 0.0627 ± 0.012 | pre-steady-state target cleavage rate [2]: 0.00484 ± 0.0019

GGAGACGCAUACUAUACAACCUACUACCUCA
pre-steady-state target cleavage rate [1]: 0.268 ± 0.024 | pre-steady-state target cleavage rate [2]: 0.0478 ± 0.018

GGAGUGGAUACUAUACAACCUACUACUCUCA
pre-steady-state target cleavage rate [1]: 0.14 ± 0.012 | pre-steady-state target cleavage rate [2]: 0.00513 ± 0.0029

GGAGACCUAACUGAUACAACCUACUACCUCA
pre-steady-state target cleavage rate [1]: 0.183 ± 0.045 | pre-steady-state target cleavage rate [2]: 0.00745 ± 0.0044

GGAGAGGAUACUAUACAACCUACUAUCCUCA
pre-steady-state target cleavage rate [1]: 0.0143 ± 0.0055 | pre-steady-state target cleavage rate [2]: 0.00536 ± 0.0025

GGAGUGGAUACUAUACAUCCUACUACGUCA
pre-steady-state target cleavage rate [1]: 0.0364 ± 0.0082 | pre-steady-state target cleavage rate [2]: 0.0038 ± 0.0013

GGAGACCUAACUAUACAACCUACUACCUCU [g2:g21:cont:t1U]
pre-steady-state target cleavage rate [1]: 0.152 ± 0.025 | pre-steady-state target cleavage rate [2]: 0.915 ± 0.29

GGAGACCAUACUGUACAACCUACUACCUCA
pre-steady-state target cleavage rate [1]: 0.079 ± 0.012 | pre-steady-state target cleavage rate [2]: 0.0144 ± 0.0056

GGAGACCUAUCUAUACAACCUACUACCUCU [g2:g20:cont:t1U]
pre-steady-state target cleavage rate [1]: 0.0927 ± 0.011 | pre-steady-state target cleavage rate [2]: 0.993 ± 0.45

GGAGACCUAUGGAUACAACCUACUACCUCA
pre-steady-state target cleavage rate [1]: 0.0189 ± 0.0046 | pre-steady-state target cleavage rate [2]: 0.00946 ± 0.005

GGAGAGGAUACUAUACGACCUACUACCUCA
pre-steady-state target cleavage rate [1]: 0.121 ± 0.0093 | pre-steady-state target cleavage rate [2]: 0.117 ± 0.05

GGAGUGGUAUACUAUACAACCUACUACCUCA
pre-steady-state target cleavage rate [1]: 0.166 ± 0.011 | pre-steady-state target cleavage rate [2]: 0.0155 ± 0.0067

GGAGACGAUACUAUACAACGUACAACCUCA
pre-steady-state target cleavage rate [1]: 0.0345 ± 0.0071 | pre-steady-state target cleavage rate [2]: 0.00279 ± 0.0018

GGAGACCUAUGAUUACAACCUACUCACCUCA
pre-steady-state target cleavage rate [1]: 0.00473 ± 0.0023 | pre-steady-state target cleavage rate [2]: < 0.0001

GGAGAGGAUACUAUACAAGCAACUACCUCA
pre-steady-state target cleavage rate [1]: 0.00819 ± 0.0023 | pre-steady-state target cleavage rate [2]: 0.00405 ± 0.0022

GGAGACCUUACUAUACAACCUAGUACCACA
pre-steady-state target cleavage rate [1]: 0.00907 ± 0.0036 | pre-steady-state target cleavage rate [2]: 0.00255 ± 0.0023

GGAGAGGAUACUAUACAACCUACUACGAGA
pre-steady-state target cleavage rate [1]: 0.00764 ± 0.0034 | pre-steady-state target cleavage rate [2]: 0.00374 ± 0.0018

GGAGACCAUACUAUACAAACUACUACCUCA
pre-steady-state target cleavage rate [1]: 0.234 ± 0.017 | pre-steady-state target cleavage rate [2]: 0.00853 ± 0.0037

GGAGACGAUACUAUCACAACCUACUACCUCA
pre-steady-state target cleavage rate [1]: 0.221 ± 0.017 | pre-steady-state target cleavage rate [2]: 0.0153 ± 0.0062

GGAGAGGAUACUAUACAACCUACUACCUCG [g2:g25:cont:t1G]
pre-steady-state target cleavage rate [1]: 0.175 ± 0.015 | pre-steady-state target cleavage rate [2]: 0.143 ± 0.048

GGAGACGAUUCAAUACAACCUACUACCUCA
pre-steady-state target cleavage rate [1]: 0.104 ± 0.012 | pre-steady-state target cleavage rate [2]: 0.0447 ± 0.018

GGAGACCUAUGUUAUACAACCUACUACCUCA
pre-steady-state target cleavage rate [1]: 0.104 ± 0.01 | pre-steady-state target cleavage rate [2]: 0.0122 ± 0.0063

GGAGUGGUUACUAUACAACCAACUACCUCA
pre-steady-state target cleavage rate [1]: 0.00796 ± 0.0019 | pre-steady-state target cleavage rate [2]: 0.0036 ± 0.0014

GGAGACGAUACUAUACAACCUAGUUCCUCA
pre-steady-state target cleavage rate [1]: 0.00516 ± 0.0038 | pre-steady-state target cleavage rate [2]: 0.00305 ± 0.0018

GGAGAGGAUACUAUUCAACCUACUUCCUCA
pre-steady-state target cleavage rate [1]: 0.0111 ± 0.0046 | pre-steady-state target cleavage rate [2]: 0.00313 ± 0.0024

GGAGACCAUACUAUACAACCUACUACCUCU [g2:g23:cont:t1U]
pre-steady-state target cleavage rate [1]: 0.254 ± 0.024 | pre-steady-state target cleavage rate [2]: 1.45 ± 0.55

GGAGUGGAUACUAUACAACCUACAUACCUCA
pre-steady-state target cleavage rate [1]: 0.109 ± 0.011 | pre-steady-state target cleavage rate [2]: 0.00344 ± 0.0016

GGAGACGAUACUAUUCUACCUACUACCUCA
pre-steady-state target cleavage rate [1]: 0.173 ± 0.012 | pre-steady-state target cleavage rate [2]: 0.00416 ± 0.0035

GGAGAGGAUACAUAUACAACCUACUACCUCA
pre-steady-state target cleavage rate [1]: 0.104 ± 0.0078 | pre-steady-state target cleavage rate [2]: 0.0587 ± 0.024

GGAGACCUUACUAUACAACCGACUACCUCA
pre-steady-state target cleavage rate [1]: 0.00424 ± 0.0031 | pre-steady-state target cleavage rate [2]: 0.00553 ± 0.0036

GGAGACCUUUCUAUACAACCUACUACCUCA
pre-steady-state target cleavage rate [1]: 0.0895 ± 0.0097 | pre-steady-state target cleavage rate [2]: 0.11 ± 0.036
